Measurements as given in publication PMC5540273 (PLoS ONE, 2017).

Tests used:
Details in all cases: concentration: 1 μM, replicates: in singlicate; n = 1
ACVR2A = test system: ACVR2A
ACVR2B = test system: ACVR2B
ACVRL1 = test system: ACVRL1
ADCK3 = test system: T1, ADCK3
T1 construct: gene CABC1

ADCK4 = test system: ADCK4
AKT1 = test system: AKT1
AKT2 = test system: AKT2
AKT3 = test system: AKT3
ALK = test system: ALK
AMPK-alpha1 = test system: T2, AMPK-alpha1
T2 construct: gene PRKAA1

AMPK-alpha2 = test system: T3, AMPK-alpha2
T3 construct: gene PRKAA2

ANKK1 = test system: ANKK1
ARK5 = test system: T4, ARK5
T4 construct: gene NUAK1

ASK1 = test system: T5, ASK1
T5 construct: gene MAP3K5

ASK2 = test system: T6, ASK2
T6 construct: gene MAP3K6

AURKA = test system: AURKA
AURKB = test system: AURKB
AURKC = test system: AURKC
AXL = test system: AXL
BIKE = test system: T7, BIKE
T7 construct: gene BMP2K
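Further: KINOMEscan kinase panel screen.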

Row | Structure (SMILES) | %Inh (ACVR2A) [%] | %Inh (ACVR2B) [%] | %Inh (ACVRL1) [%] | %Inh (ADCK3) [%] | %Inh (ADCK4) [%] | %Inh (AKT1) [%] | %Inh (AKT2) [%] | %Inh (AKT3) [%] | %Inh (ALK) [%] | %Inh (AMPK-alpha1) [%] | %Inh (AMPK-alpha2) [%] | %Inh (ANKK1) [%] | %Inh (ARK5) [%] | %Inh (ASK1) [%] | %Inh (ASK2) [%] | %Inh (AURKA) [%] | %Inh (AURKB) [%] | %Inh (AURKC) [%] | %Inh (AXL) [%] | %Inh (BIKE) [%]
1 | COc1ccc(CNC(=O)NC2CCN(c3ccnc(Nc4ccc(OC)cc4)n3)C2)cc1 (stereo not shown) [GSK1379727] | 0 | 0 | 0 | 3 | 59 | 0 | 0 | 0 | 28 | 0 | 0 | 0 | 0 | 0 | 0 | 5 | 22 | 56 | 7 | 11
2 | O=C(NCCNc1ccnc(Nc2ccc(F)cc2)n1)c1cc2ccccc2s1 [GSK1379874] | 0 | 0 | 0 | 0 | 27 | 0 | 0 | 0 | 5 | 0 | 0 | 0 | 0 | 1 | 0 | 11 | 0 | 32 | 10 | 0
3 | NS(=O)(=O)CCc1cccc(Nc2nccc(-c3c(-c4cccc(NC(=O)c5c(F)cccc5F)c4)nn4ccccc34)n2)c1 [GSK336735] | 0 | 37 | 0 | 9 | 42 | 0 | 16 | 0 | 24 | 20 | 33 | 83 | 84 | 2 | 0 | 93.5 | 81 | 72 | 90.5 | 27
4 | Cc1nnc(-c2ccc3occ(-c4ccc(C(C)O)cc4)c3c2)o1 (stereo not shown) | 9 | 27 | 8 | 0 | 0 | 17 | 0 | 4 | 0 | 0 | 14 | 3 | 35 | 0 | 11 | 13 | 27 | 23 | 3 | 18
5 | CN1c2ccc(CNc3ccc(F)cc3)cc2-c2c(cnn2C)S1(=O)=O | 1 | 0 | 0 | 2 | 5 | 0 | 0 | 0 | 8 | 0 | 13 | 0 | 6 | 0 | 3 | 0 | 21 | 0 | 11 | 0
6 | Cn1cc(-c2ccc3c(c2)CCN3C(=O)Cc2ccccc2Cl)c2c(N)ncnc21 [GSK2608885] | 0 | 13 | 3 | 1 | 88 | 0 | 0 | 0 | 0 | 2 | 30 | 4 | 94 | 0 | 0 | 98 | 86 | 74 | 94 | 23
7 | [2H]C([2H])(c1cccc(C(F)(F)F)c1C)n1ccn2c(=O)nc(N3CCOCC3)cc12 [GSK2336394] | 0 | 1 | 31 | 8 | 28 | 0 | 0 | 0 | 17 | 0 | 15 | 0 | 0 | 1 | 0 | 0 | 11 | 13 | 8 | 23
8 | O=c1cc(N2CCOCC2)nc2n(Cc3cccc(C(F)(F)F)c3)ccn12 [GSK2297543] | 0 | 0 | 0 | 21 | 16 | 0 | 0 | 15 | 0 | 4 | 0 | 5 | 0 | 0 | 0 | 13 | 0 | 4 | 18 | 18
9 | COC(=O)Nc1nc2cc(Oc3ccc(NC(=O)Nc4cc(F)ccc4F)cc3)ccc2[nH]1.Cl [GW701424] | 0 | 0 | 0 | 7 | 40 | 0 | 4 | 0 | 28 | 0 | 8 | 12 | 0 | 13 | 0 | 0 | 94.5 | 50 | 93.5 | 3
10 | c1ccc(-c2n[nH]cc2-c2ccnc3ccccc23)nc1 [GW271431] | 2 | 75 | 0 | 20 | 24 | 0 | 2 | 0 | 19 | 19 | 11 | 22 | 5 | 0 | 0 | 12 | 20 | 10 | 11 | 24
11 | Fc1ccc(-c2ncn(CCCN3CCOCC3)c2-c2cccnc2)cc1 [SB-211743] | 0 | 0 | 6 | 1 | 0 | 0 | 0 | 10 | 0 | 4 | 12 | 0 | 12 | 0 | 0 | 15 | 31 | 5 | 0 | 0
12 | O=C(NCCNc1ccnc(Nc2ccc(F)cc2)n1)Nc1ccccc1F [GSK1379880] | 0 | 0 | 0 | 0 | 19 | 0 | 0 | 0 | 25 | 0 | 0 | 0 | 21 | 1 | 0 | 11 | 32 | 6 | 0 | 0
13 | O=C(NOCC1CC1)c1ccc(F)c(F)c1Nc1ccc(I)cc1Cl | 0 | 0 | 0 | 0 | 0 | 0 | 0 | 0 | 0 | 0 | 0 | 0 | 0 | 0 | 0 | 0 | 0 | 20 | 2 | 43
14 | c1ccc(-c2cc(-c3c[nH]nc3-c3ccccn3)ccn2)cc1 [GW576604] | 0 | 42 | 0 | 1 | 12 | 0 | 0 | 0 | 14 | 0 | 0 | 0 | 0 | 4 | 0 | 14 | 0 | 3 | 0 | 23
15 | COc1ccc(Nc2nccc(N3CCC(NC(=O)Nc4cc(C)ccc4C)C3)n2)cc1 (stereo not shown) [GSK1379741] | 0 | 0 | 0 | 0 | 32 | 0 | 10 | 0 | 25 | 0 | 0 | 0 | 11 | 12 | 0 | 15 | 37 | 46 | 0 | 0
16 | CN(C1=C(c2ccccc2)C(=O)NC1=O)c1ccccc1 [SB-334860] | 0 | 4 | 0 | 12 | 15 | 0 | 23 | 0 | 0 | 0 | 23 | 9 | 42 | 12 | 0 | 21 | 10 | 0 | 0 | 0
17 | Cc1ccc(NC(=O)c2ccnc(N3CCN(C)CC3)c2)cc1-c1ccc(C(=O)NCC2CC2)cc1 [GW775604] | 16 | 0 | 0 | 1 | 0 | 0 | 0 | 6 | 0 | 0 | 0 | 0 | 0 | 0 | 0 | 0 | 2 | 0 | 0 | 0
18 | O=C(Nc1cccc(-c2nn3ncccc3c2-c2ccnc(Nc3cccc(C(F)(F)F)c3)n2)c1)c1c(F)cccc1F [GSK299495] | 0 | 0 | 0 | 1 | 28 | 0 | 1 | 0 | 22 | 0 | 15 | 0 | 12 | 1 | 3 | 9 | 29 | 56 | 6 | 19
19 | NS(=O)(=O)c1cccc(-c2ccc3nccc(-c4cccc(S(N)(=O)=O)c4)c3c2)c1 [GW867253] | 0 | 0 | 0 | 0 | 10 | 2 | 0 | 10 | 0 | 0 | 6 | 0 | 0 | 0 | 0 | 19 | 45 | 0 | 0 | 0
20 | O=c1cc(N2CCOCC2)nc2n(Cc3cccc(Cl)c3Cl)c(C3CC3)nn12 [GSK2358994] | 0 | 0 | 9 | 11 | 0 | 12 | 0 | 0 | 0 | 5 | 0 | 0 | 0 | 0 | 0 | 0 | 4 | 0 | 3 | 0
